Our source for the Percent Effect values is ChEMBL document CHEMBL3988442, “University of Dundee, Small-Polar-MMV Screening Library” (2021).

The structures appear in SMILES notation. In all, about 69,000 compounds went through this assay and about 10 (0.01%) showed an effect of 50% or more. The entries come from a sample that favours strong results as a whole.

This test has as its target ClpP1P2 (Mycobacterium tuberculosis (strain ATCC 25618 / H37Rv)) (UniProt P9WPC5+P9WPC3). Nature of the test: in vitro assay to detect presence of AMC directly proportional to the activity of ClpP1P2. GHDDI collaboration. The format is functional. On the set-up: scale not given: direction of the effect not stated beside the values. The settings on record: 50 µM.
For the compound `CN(C)C[C@H]1OC[C@@H]2CCN(S(=O)(=O)c3cccs3)C[C@@H]21`, the Percent Effect is -1.92%.
Under `COc1ccc(CN2C[C@@H](N(C)Cc3ccco3)[C@H]3OCCC[C@H]32)cc1` stands 8.12%.
On to `Cc1cc(CN2CCCC2)cc(Oc2ccc3c(c2)CC(CN)O3)c1` (stereo not given), for which the Percent Effect was -31.6%.
Under `Cc1nc(NCC2CC2)nc2c1COCC21CCN(C(=O)C(C)(C)C)C1` (stereo not given) stands 97.5%; under `Cc1cccc(CN2C[C@@H]3CN(C(=O)c4ccsc4)C[C@@H]3C2=O)c1`, 5.73%; under `Cc1cccc2nc(C(=O)N3CCCC[C@]4(C)NC(=O)CCC[C@H]34)cn12`, -8.66%.
Under `Cc1nn(C)c(C)c1S(=O)(=O)N1C[C@@H]2C[C@@H](C)O[C@@H]2C1` stands -4.66%; under `O=C1CC[C@]2(CC[C@@H](NCc3cccnc3)CC2)N1Cc1ccccc1`, 9.66%.
Under `O=C1[C@H]2CN(CC3CCOCC3)C[C@H]2CN1Cc1cccc(F)c1` stands 7.64%.
In the case of `CCCN1CCN(C(=O)c2cnc(C)nc2)[C@H]2CS(=O)(=O)C[C@H]21`, the Percent Effect is 5.85%.
Under `O=C([C@H]1C[C@H]2OCC[C@H]2N(CC2CCOCC2)C1)N1CCCCO1` stands -11.4%; under `Cc1ccc(C(=O)N2CC[C@@H]3[C@H]2CCC(=O)N3CCN(C)C)cn1`, 15.8%; under `CN(C)S(=O)(=O)N1C[C@H]2CCC[C@@]2(COCC2CC2)C1`, 0.536%.
Under `CCCS(=O)(=O)N1C[C@@H]2CN(Cc3ccoc3)CCO[C@@H]2C1` stands 2.92%; under `O=C(CCN1C[C@H]2CC[C@@H]1CN(c1ncccn1)C2)NCc1ccco1`, -5.46%.
`COCCN1CC[C@H]2CN(Cc3ccc(C)s3)C[C@@H]2C1=O`: the Percent Effect was determined as -2.27%.
Under `CCc1cnc(N2C[C@H]3C[C@H](C(=O)N4CCOCC4)[C@@H](C2)O3)nc1` stands 7.75%; under `O=C(N1CCOCC1)N1C[C@H]2CC[C@@H]1CN(C1Cc3ccccc3C1)C2`, 4.16%.
For `COc1cc(CN2CCCCCC2c2cccs2)cc(OC)c1O` (stereo not given), the Percent Effect came to 52.1%.
Under `Fc1cnc(N2CCO[C@H]3[C@H](OCCN4CCCC4)CC[C@@H]32)nc1` stands -0.916%.
Under `Cc1ccc(CN2CC[C@@H]3[C@@H]2CCN3C(=O)Cc2cccs2)o1` stands 16.6%; under `O=S(=O)(NC[C@]12COC[C@H]1CN(c1ncc(F)cn1)C2)C1CC1`, -0.384%; under `Cc1nccc([C@@H]2C[C@@H]3CCN(Cc4c(C)noc4C)C[C@H]3O2)n1`, 9.38%.
Under `CNC(=O)[C@H]1C[C@@H]2CN(C(=O)Nc3ccccc3)C[C@H]1O2` stands -3.31%.
For `CC(C)CN1C(=O)CC[C@H]2CN(Cc3ncc[nH]3)CC[C@H]21`, the Percent Effect is -3.16%.
Under `NS(=O)(=O)N1CCc2ccc(NC(=O)Cc3ccccc3F)cc21` stands 21.3%; under `CCS(=O)(=O)N1C[C@H]2CN(CC3CC3)C(=O)[C@H]2C1`, 7.7%.
Under `Cc1nc(CN2CCO[C@@H]3CN(Cc4ccccn4)CC[C@@H]3C2)cs1` stands -1.41%; under `CC(=O)N1CCC(c2cncc(N3CCC(O)C3)n2)CC1` (stereo not given), -28.1%.
The figure for `O=C(CCC(F)(F)F)N1CCN(Cc2ccncc2)[C@@H]2CS(=O)(=O)C[C@@H]21` is -11.9%; for `COCC(=O)N1CCN(S(=O)(=O)c2cccs2)[C@H]2CS(=O)(=O)C[C@H]21` it is 21.1%.
For the compound `Cc1ccc2[nH]c(CO[C@H]3CN(C(=O)C4CC4)C[C@H]3F)nc2c1`, the Percent Effect turned out to be -1.53%.
Under `CN(C)C(=O)N1CCC[C@]2(C(=O)N(C)C)CN(c3ccccn3)C[C@@H]2C1` stands -16.1%; under `Cc1noc([C@]23COC[C@H]2CN(Cc2cc(C)on2)C3)n1`, 14.7%; under `c1ccc(CO[C@H]2C[C@@H]3CN(Cc4cncnc4)C[C@@H]3C2)cc1`, -9.01%.
The figure for `CN1CCN(C(=O)C[C@@H]2COC[C@H]3CN(c4ccncn4)C[C@@H]23)CC1` is -11.8%; for `CNC(=O)[C@@H]1C[C@H]2CN(Cc3c(C)noc3C)C[C@H]2N1C(C)C` it is -4.22%.
Consider `CNCCN1C(=O)CC[C@H]2CN(c3cnc4ccccc4n3)CC[C@H]21`, for which the Percent Effect was -92.8%.
Under `Cc1ccnn1CCC(=O)N1CCCC[C@]2(C)NC(=O)CCC[C@H]12` stands 2.82%.
The figure for `COC[C@]12COC[C@H]1CN(Cc1ccc3ccccc3n1)C2` is 8.31%; for `CN(C)C(=O)N1CC[C@H]2[C@H]1CCN2c1nncs1` it is -2.44%; for `O=C(NCC1CCOCC1)[C@H]1C[C@@H]2CCN(c3nncs3)C[C@@H]2O1` it is -12.4%.
The figure for `CC(=O)N1CCC(c2cncc(N3CCOCC3)n2)CC1` is 55.4%.
Take `CC1=CC[C@@H]2CN(C(=O)c3ccc(-c4nc[nH]n4)cc3)C[C@@H]2C1`: the Percent Effect was -12.9%.
Under `Cc1ccc(CN2C[C@@H]3CCN(Cc4cccnc4)C(=O)[C@H]3C2)s1` stands 13.6%.
Under `COCC(=O)N1CC[C@H]2OCC[C@@]2(c2nc(C)no2)C1` stands -7.69%.
The figure for `O=C1C[C@@H]2[C@H](CCN2Cc2ccco2)N1c1ccsc1` is -3.07%.
On to `CCN1C[C@H]2CCN(Cc3ccncc3)C(=O)[C@@H]2C1`, for which the Percent Effect was -1.34%.
Take `COCC(=O)N1C[C@H](N(C)Cc2cncnc2)[C@H]2OCCC[C@H]21`: the Percent Effect is 3.58%.
Under `Cc1noc(C)c1CN1C[C@H]2CNC[C@H]2C1` stands 3.63%; under `Cc1ncsc1CN1C[C@@H](OCC(=O)N(C)C)[C@H]2OCCC[C@H]21`, -2.89%; under `CCN(Cc1nc2c(cnn2C)c(=O)[nH]1)Cc1cccs1`, 61.1%.
Under `O[C@@H]1C[C@@](CNCC2CCCC2)(COc2cccnc2)C[C@@H]1O` stands -0.271%; under `CN(C)S(=O)(=O)N1CCO[C@H]2[C@H](Oc3cccnc3)CC[C@@H]21`, -10.1%; under `Cc1cccc(CN2C(=O)CO[C@@H]3CN(C4CCOCC4)C[C@H]32)c1`, -8.98%.
